Laboratory results: PubChem BioAssay
Active and inactive are the calls of the source.

Columns and labels:
[1] = compound effects on differentiated 3T3-L1 adipocyte viability – cell-based, 3T3-L1 adipocytes, calcein-AM fluorescence, 48 h, basal, profiling panel (AID 1163); conditions: 3T3-L1 adipocytes viability, higher = more signal
[2] = compound effects on hepatocellular carcinoma cell viability – HepG2, calcein-AM fluorescence, 48 h, basal, profiling panel (AID 1164); conditions: higher = more signal
[3] = compound effects on multiple myeloma cell viability – MM1S, calcein-AM fluorescence, 48 h, basal, profiling panel (AID 1165); conditions: higher = more signal
[4] = calcein-AM signal in unstimulated myeloma cells – cell-based, calcein-AM fluorescence, 48 h, PK04 Diversity Set, profiling panel (AID 1166); conditions: RPMI8226 myeloma viability, higher = more signal;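 also: cells grown under basal conditions without added stimulus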
[5] = JC-1 mitochondrial signal, unstimulated HepG2 cells – cell-based, JC-1 fluorescence, 24 h, 100 nL compound, profiling panel (AID 1167); conditions: HepG2 mitochondrial potential, higher = more signal
[6] = JC-1 mitochondrial signal, unstimulated adipocytes – cell-based, JC-1 fluorescence, 3T3-L1 adipocytes, 24 h, 100 nL compound, profiling panel (AID 1168); conditions: JC-1 mitochondrial fluorescence, higher = more signal, called active from +8 up or from −8 down
[7] = JC-1 mitochondrial signal, unstimulated myeloma cells – cell-based, JC-1 fluorescence, RPMI8226, 24 h, 100 nL compound, profiling panel (AID 1169); conditions: JC-1 mitochondrial potential fluorescence, higher = more signal
[8] = JC-1 mitochondrial signal, unstimulated MM1S myeloma – cell-based, JC-1 fluorescence, 24 h, 100 nL compound, profiling panel (AID 1170); conditions: MM1S mitochondrial potential, higher = more signal
[9] = resazurin metabolic signal in A549 cells – cell-based, resazurin fluorescence, 24 h, PK04 Diversity Set, profiling panel (AID 1171); conditions: A549 viability, higher = more signal, called active from +8 up or from −8 down
[10] = resazurin metabolic signal in HepG2 cells – cell-based, resazurin fluorescence, 24 h, PK04 Diversity Set, profiling panel (AID 1172); conditions: HepG2 viability, higher = more signal
[11] = budding yeast growth changes without added modifier – OD600, strain BY4716, 24 h, basal condition, primary screen (AID 1173); conditions: S. cerevisiae BY4716 growth, OD600, 24 h; higher = more signal, called active from +8 up or from −8 down
[12] = viability profiling in MM1S myeloma cells – cell-based, resazurin fluorescence, basal, 24 h, PK04 Diversity Set, profiling panel (AID 1174); conditions: higher = more signal, called active from +8 up or from −8 down
[13] = target: Dihydroorotate dehydrogenase (quinone), mitochondrial (Plasmodium falciparum (isolate 3D7)) (UniProt Q08210); test: inhibition of P. falciparum DHODH – biochemical, C-terminal His tag, absorbance 600 nm, primary screen (AID 1175); conditions: PfDHODH enzyme, DCIP absorbance 600 nm; higher = more signal, called active from +8 up or from −8 down;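 also: recombinant parasite enzyme with a five histidine tag at its C terminus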
Sequence of Dihydroorotate dehydrogenase (quinone), mitochondrial (Plasmodium falciparum (isolate 3D7)) (Q08210 whole entry, looked up): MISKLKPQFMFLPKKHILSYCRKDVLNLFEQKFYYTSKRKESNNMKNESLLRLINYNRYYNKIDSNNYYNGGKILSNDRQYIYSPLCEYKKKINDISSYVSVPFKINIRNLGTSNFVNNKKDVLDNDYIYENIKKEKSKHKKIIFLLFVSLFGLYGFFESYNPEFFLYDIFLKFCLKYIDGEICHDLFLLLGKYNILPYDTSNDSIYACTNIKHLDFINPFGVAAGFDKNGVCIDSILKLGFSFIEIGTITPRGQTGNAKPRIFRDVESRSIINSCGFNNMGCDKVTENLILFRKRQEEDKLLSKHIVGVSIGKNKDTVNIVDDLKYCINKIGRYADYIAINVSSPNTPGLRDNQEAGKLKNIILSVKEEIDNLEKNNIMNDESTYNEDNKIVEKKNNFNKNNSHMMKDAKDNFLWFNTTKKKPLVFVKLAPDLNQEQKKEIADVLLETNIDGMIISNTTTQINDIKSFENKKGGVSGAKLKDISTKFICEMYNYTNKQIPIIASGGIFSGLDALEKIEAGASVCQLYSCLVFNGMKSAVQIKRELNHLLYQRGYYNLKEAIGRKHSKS

[14] = growth modulation of vineyard yeast isolate – strain RM11-1a, OD600, basal, 24 h, primary screen (AID 1177);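 also: cultures grown under basal conditions with no added stressor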; conditions: S. cerevisiae RM11-1a growth, OD600, 24 h; higher = more signal, called active from +8 up or from −8 down
[15] = growth of efflux-deficient E. coli DRC39 – strain DRC39, OD650, 24 h, E. coli filamentation inducers, primary screen (AID 1178);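 also: growth measured as culture turbidity by optical density at 650 nm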; conditions: E. coli DRC39 acrAB, higher = more signal, called active from +8 up or from −8 down
[16] = growth of efflux-deficient E. coli DRC39 – strain DRC39, OD650, 48 h, E. coli filamentation inducers, primary screen (AID 1179);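 also: screen aims at cell division blockers that make cells filament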; conditions: E. coli DRC39 delta-acrAB growth, higher = more signal, called active from +8 up or from −8 down
[17] = viability profiling in RPMI8226 myeloma cells – cell-based, resazurin fluorescence, basal, 24 h, PK04 Diversity Set, profiling panel (AID 1180); conditions: higher = more signal;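 also: RPMI8826 multiple myeloma cell line at 5000 cells per well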
[18] = target: E3 ubiquitin-protein ligase XIAP (Homo sapiens) (UniProt P98170); test: small molecules binding XIAP protein – biophysical, small-molecule microarray, fluorescence 635 nm, primary screen (AID 1181); conditions: higher = more signal;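 also: score merges 667 nm emission and signal to noise over triplicate slides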
Sequence of E3 ubiquitin-protein ligase XIAP (Homo sapiens) (P98170 whole entry, looked up, the tested form may be a part): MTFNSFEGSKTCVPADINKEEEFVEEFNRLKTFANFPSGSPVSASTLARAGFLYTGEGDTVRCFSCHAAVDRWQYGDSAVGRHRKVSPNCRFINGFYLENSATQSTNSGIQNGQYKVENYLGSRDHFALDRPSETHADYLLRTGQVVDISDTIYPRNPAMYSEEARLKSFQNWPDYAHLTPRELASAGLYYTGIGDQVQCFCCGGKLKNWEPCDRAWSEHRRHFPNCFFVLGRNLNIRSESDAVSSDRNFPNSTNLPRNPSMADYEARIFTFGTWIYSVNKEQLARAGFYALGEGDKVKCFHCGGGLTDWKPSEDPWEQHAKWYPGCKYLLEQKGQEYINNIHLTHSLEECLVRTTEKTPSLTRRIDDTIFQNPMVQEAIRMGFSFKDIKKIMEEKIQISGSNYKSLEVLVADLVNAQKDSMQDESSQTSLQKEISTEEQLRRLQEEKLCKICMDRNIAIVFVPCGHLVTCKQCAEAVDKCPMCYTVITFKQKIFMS

[19] = test system: XIP peptide (Xip251-270) binding; test: XIP fragment 251-270 binding compounds – biochemical, small-molecule microarray, fluorescence 635/667 nm, 0.1 µg/mL protein, primary screen (AID 1182); conditions: fluorescent protein binding, 635 nm, higher = more signal, called active from +8 up or from −8 down
XIP peptide (Xip251-270) = test: compounds binding XIP fragment 251-270 – biochemical, small-molecule microarray, fluorescence 635/667 nm, 0.5 µg/mL protein, primary screen (AID 1183); conditions: fluorescence 635 nm, higher = more signal

SMILES | z-score [1] | z-score [2] | z-score [3] | z-score [4] | z-score [5] | z-score [6] | z-score [7] | z-score [8] | z-score [9] | z-score [10] | z-score [11] | z-score [12] | composite z-score [13] | z-score [14] | z-score [15] | z-score [16] | z-score [17] | composite z-score [18] | composite z-score [19] | composite z-score (XIP peptide (Xip251-270))
C=CCN1C(=O)[C@@]2(O[C@@H](CCO)[C@H]([Si](C)(C)c3ccc(OC)cc3)[C@H]2C)c2cc(N3C(=O)c4cccc5cccc3c45)ccc21 | -1.3 | -4.72 | -2.92 | -4.4 | -2.34 | 2.26 (inactive) | -1.01 | -2.09 | -4.58 (inactive) | -6.14 | 0.275 (inactive) | -8.59 (active) | 0.901 (inactive) | 5.51 (inactive) | 2.57 (inactive) | 2.05 (inactive) | -6.03 | 0.0411 | 0.777 (inactive) | 0.714
CCCNC(=O)[C@@H]1c2ccccc2C(=O)N(Cc2cc(C(F)(F)F)cc(C(F)(F)F)c2)[C@H]1c1ccc(CO)cc1 | 1.6 | 0.174 | -0.298 | -1 | 1.4 | -0.652 (inactive) | 0.188 | 1.01 | 0.741 (inactive) | 0.397 | -0.367 (inactive) | 1.52 (inactive) | 0.754 (inactive) | 0.288 (inactive) | 1.06 (inactive) | -0.625 (inactive) | 1.63 | -0.374 | 0.133 (inactive) | 0.219
C[C@@H](OCc1ccccc1)C1NC(=O)[C@@]23C(=O)N[C@@H](Cc4ccccc4)C2[C@H](C)[C@@]2(C)O[C@H]2C3/C=C/C/C=C\CNC(=O)[C@@H]2CCCN2C1=O (stereo not given in full) | 0.812 | 0.11 | -1.11 | -0.722 | 2.87 | 0.566 (inactive) | 0.0782 | 1.19 | 1.46 (inactive) | 0.432 | -1.9 (inactive) | 0.556 (inactive) | -0.0867 (inactive) | -0.421 (inactive) | 2.53 (inactive) | 1.66 (inactive) | 0.685 | 0.176 | 0.187 (inactive) | -1.05
C=CCC1(CC=C)C[C@H]2CO[C@H](c3ccc(OC)cc3)N2C1=O | 0.683 | -0.88 | 0.347 | 0.0778 | 0.872 | 0.773 (inactive) | -0.245 | 0.278 | 0.771 (inactive) | 1.01 | -4.05 (inactive) | -1.19 (inactive) | 0.621 (inactive) | -0.169 (inactive) | 1.51 (inactive) | 1.03 (inactive) | 0.765 | -0.323 | 0.842 (inactive) | 0.739
CCCNC(=O)[C@@]1(Sc2ccc(C)cc2)CC(=O)N(Cc2cc(C(F)(F)F)cc(C(F)(F)F)c2)[C@@H]1c1ccc(CO)cc1I | 0.66 | 1.28 | -2.53 | -1.3 | 0.848 | 1.18 (inactive) | -0.649 | -1.24 | 0.0086 (inactive) | 1.05 | -5.79 (inactive) | -1.68 (inactive) | -0.684 (inactive) | -5 (inactive) | 0.961 (inactive) | 1.4 (inactive) | -1.55 | -0.0925 | 0.459 (inactive) | 0.816
C#CCOc1ccc(C[C@H]2C(=O)O[C@H](Cc3ccccc3)[C@H](/C=C/C3CC3)N2CC#C)cc1 | 0.892 | -0.99 | -1.63 | -1.89 | 2.08 | 0.476 (inactive) | -0.599 | 0.0151 | 1.51 (inactive) | 1.71 | -0.783 (inactive) | 0.35 (inactive) | 0.656 (inactive) | 1.29 (inactive) | 2.66 (inactive) | 1.81 (inactive) | 0.915 | -0.144 | 0.294 (inactive) | -0.237
C#CCN1C(C(=O)OCC)OC[C@H]1c1ccccc1 (stereo not given in full) | 0.714 | -0.0851 | 0.712 | -0.181 | 1.06 | 0.842 (inactive) | 0.297 | -0.316 | -0.282 (inactive) | 0.513 | -6.25 (inactive) | 1.49 (inactive) | 0.253 (inactive) | -2.24 (inactive) | 2.47 (inactive) | 0.724 (inactive) | 0.0912 | -0.227 | -0.0319 (inactive) | -0.258
COc1ccc(C(=O)Nc2cccc(CN3C(=O)[C@@]4(O[C@@H](CCO)[C@H]([Si](C)(C)c5ccc(OC)cc5)[C@H]4C)c4ccccc43)c2)cc1 | -0.301 | -4.74 | -2.7 | -4.46 | -1.97 | 2.77 (inactive) | -0.972 | -2.36 | -5.62 (inactive) | -6.42 | -3.58 (inactive) | -9.06 (active) | -0.873 (inactive) | 2.06 (inactive) | 2.75 (inactive) | 1.55 (inactive) | -6.22 | 0.0049 | 0.11 (inactive) | 0.115
COC(=O)C1=CC(c2ccc(CO)cc2)=CC(c2cccs2)N(C)C=C1C(=O)OC (stereo not given) | 2.32 | -0.0015 | -0.517 | -0.257 | 0.636 | 0.375 (inactive) | -0.327 | 0.12 | 0.446 (inactive) | -0.419 | -2.16 (inactive) | 0.173 (inactive) | -1.75 (inactive) | -0.688 (inactive) | 1.05 (inactive) | 0.542 (inactive) | 1.05 | 0.0049 | 1.84 (inactive) | 0.302
